Laboratory results as given in the supplement of paper PMC6555819.

Assays:
Assay in all cases: PBM binding z-score (relative to random genomic background probes); higher = stronger binding; sequences stand for … in GC…GCGATTGACAGCGTAGAATGAAGG
[1] = system: RARb homodimer (NR concentration 270 nM)
How it was run: (§1)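 Binding z-scores take random background probes as their reference. They come from custom Agilent 4×180K protein-binding microarrays incubated 1 h with ligand-free nuclear receptor dimers, with antibodies against each partner (one per run) detecting binding. Scanned fluorescence was regression-normalized.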

[2] = system: RARg:RXRa (NR concentration 270 nM, RXRa partner concentration 90 nM)
How it was run: as §1

[3] = system: RARg homodimer (NR concentration 270 nM)
How it was run: as §1

[4] = system: RXRa DBDmut IVT, anti-RXR (DBD mutation: RXRa K156A/R161A, NR concentration 90 nM)
How it was run: as §1

[5] = system: RXRa homodimer (NR concentration 180 nM)
How it was run: as §1

[6] = system: THRa:RXRa (NR concentration 90 nM, RXRa partner concentration 90 nM)
How it was run: as §1

[7] = system: THRa homodimer (NR concentration 90 nM)
How it was run: as §1

[8] = system: VDR homodimer (NR concentration 270 nM)
How it was run: as §1

Row | Sequence | PBM binding z-score [1] | PBM binding z-score [2] | PBM binding z-score [3] | PBM binding z-score [4] | PBM binding z-score [5] | PBM binding z-score [6] | PBM binding z-score [7] | PBM binding z-score [8]
1 | ACAGAAAGGTGATGAAGGTAACTCAGGCTATCAT | 0.99 | 1.18 | 1.35 | 0.11 | 1 | 1.44 | 0.0697 | -0.00913
2 | CCCTACGGGTCACGAGGTTATAGCACGACGAGCG | 4.13 | 6.2 | 5.6 | 1.19 | 7.45 | 3.59 | 1.02 | 1.66
3 | TCTTGTAGATCATGCAGGTTAAGAAAGCCTGAGT | 0.268 | 0.108 | 0.0949 | 0.784 | 0.65 | 0.509 | -0.0439 | 0.115
4 | TCGAGTAGGTTAGGCGCATTCAGAATGGCGTCGA | -0.314 | -0.45 | -0.527 | -0.0106 | -0.118 | -0.415 | -0.996 | -0.809
5 | AGAATGAGGATACCAAAGATCAGGGAAACGCTTG | -0.727 | 0.287 | 0.437 | -0.419 | 0.36 | 1.5 | 0.171 | -0.61
6 | GGAACGAGGGCAAAGTTGATAGCGTCTGTCGACG | 1.32 | 2.22 | 1.75 | 2.69 | 2.17 | 1.38 | -0.194 | 1.43
7 | CTTCCAAGGTCAAAGGTCAGTGAAGAGATGACGG | 5.53 | 8.63 | 8.01 | 3.91 | 10.4 | 5.02 | 3.03 | 3.67
8 | AATACAGGGTCACTAGGCTAGAGTAGGTACGAAT | 3.33 | 4.95 | 5.26 | 2.71 | 5.52 | 3.35 | 1.23 | 2.2
9 | GCTTGTAGAACAAGGTTAAGAAAGACTAAGCTAA | -0.00172 | 0.534 | 0.188 | -0.0592 | 0.633 | 0.947 | -0.592 | -0.315
10 | CCAGACAGGTGAAAGGTAACTCATTCTGGTACGC | 0.992 | 1.41 | 0.877 | 0.192 | 2.12 | 1.13 | 0.167 | 0.0322
11 | CGAACGAGGGCATGAGTTGATAGCTAATGCCGAT | 0.599 | 1.51 | 1.52 | 2.15 | 0.984 | 1.25 | -0.207 | 1.67
12 | TCATAGAGGTAATACAGGTGAAAGTCGGCATCTA | 0.233 | 0.441 | 0.488 | 1.01 | 1.16 | 1.4 | -0.345 | 0.0318
13 | GGAACGAGGGCAAACTTGATAGCATCTGTCGACG | 1.03 | 1.52 | 1.62 | 3.1 | 1.17 | 1.09 | -0.309 | 1.61
14 | AATACAGGGTCACTAGACCAGAGTAGGTACGAAT | 2.96 | 4.98 | 4.81 | 2.68 | 5.91 | 3.24 | 1.08 | 2.54
15 | GCTGCTAGGTCAGGTTGGTCAGCCAACGGGTACG | 2.66 | 2.78 | 3.65 | 0.121 | 0.819 | 1.61 | 0.269 | 0.768
16 | ATATGTAGGTTAGCTGGGGTCATGCAGACTAGGC | 4.19 | 4.65 | 3.65 | 1.38 | 6.31 | 5.42 | 3.72 | 4.15
17 | GCATATGGGTAATACAAGGTGAAAGTCCGATTGT | 0.725 | 0.405 | 0.402 | 0.208 | 0.486 | 3.98 | 0.841 | 0.115

Row | Sequence | PBM binding z-score [1] | PBM binding z-score [2] | PBM binding z-score [3] | PBM binding z-score [4] | PBM binding z-score [5] | PBM binding z-score [6] | PBM binding z-score [7] | PBM binding z-score [8]
18 | GGAACAAGGGCAAAGTTGATAGCATCTGTCGACG | 1.5 | 1.92 | 1.83 | 1.5 | 1.27 | 0.979 | -0.125 | 0.766
19 | TCATATAGGAAAAAGGTGAAAGTCGGTGTGGTAA | 1.66 | 0.803 | 0.339 | 1.88 | 1.5 | 1.11 | 0.221 | 0.152
20 | ATATGTAGGTTATCGGATCATTCAGTTTGCGCAT | 0.853 | 0.837 | 0.866 | 0.702 | 1.12 | 0.794 | 0.624 | 0.764
21 | TGAATGAGGTTATAATATCAGGGAACGTTGCAAA | 0.41 | 1.56 | 1.12 | 0.98 | 2.04 | 1.92 | 0.355 | 0.545
22 | AGTCAAAGTTCAGGACGAGGTAACATAAAGCACG | 3.26 | 4.89 | 4.71 | 3.19 | 3.25 | 3.73 | 1.55 | 2.24
23 | AGAATGAGGTTAAGATCAGAGAAACAGAATACAT | 0.686 | 2.05 | 1.45 | 0.652 | 2.36 | 2.29 | 0.47 | 0.291
24 | ATCTCTAGGTGACCAAGTTCAGTGAATGCCGAAC | 1.77 | 1.24 | 1.38 | 0.521 | 0.867 | 1.5 | 0.429 | 2.22
25 | CCTAGTTGGTCAAGGTGACACACGCTATAGGTAC | 1.8 | 1.49 | 1.74 | 0.165 | 1.05 | 2.06 | 1.65 | 0.83
26 | GCTTACCGGTCAAAGGTTATAGCATGAATAGAAT | 2.62 | 5.63 | 3.54 | 0.541 | 5.37 | 2.2 | -0.177 | 0.217
27 | CCTGCTTGGTCAATGGTCAGCTAAAGCAGCTCGC | 0.507 | -0.324 | 0.0947 | 0.0969 | -0.389 | -0.501 | -0.238 | -0.585
28 | CAAACTAGGTCAAGGTCAGAGTCGGTTTGTGCCA | 4.8 | 5.32 | 6.42 | 2.33 | 4.6 | 4.29 | 3.28 | 2.79
29 | CGAACTAGGTCAGAATAGGACAGTGAAGGATGAT | 2.16 | 2.58 | 3.36 | 0.702 | 1.3 | 2.77 | 0.0202 | -0.245
30 | GGACCGAGGGCAAGTTGATAGCAGAGTTTGATGG | 1.43 | 1.78 | 2.07 | 2.06 | 0.783 | 0.968 | -0.0674 | 1.67
31 | TCATATAGGTAAAAGGTGAAAGCCGGTGTGGTAA | 1.74 | 2.11 | 0.955 | 1.45 | 2.92 | 1.56 | 8.19e-05 | -0.0743
32 | ATCTCTAGGTAACACTCAGTTCAGTGAAGAACGC | 1.27 | 0.926 | 0.875 | 1.05 | 0.63 | 1.64 | 1.38 | 2.25
33 | CTCGAAAGGTAGGTTGAGGTGAGTATACGGATAA | 0.59 | 0.129 | 0.396 | -0.171 | 0.223 | 3.9 | 1.24 | 0.0952
34 | AGTCAAATTTCAGGACGAGGTAACGTAAAGCACG | 0.179 | 0.276 | 0.438 | -0.237 | 0.24 | 2.29 | 1.82 | 0.197
